Measurements as given in PubChem BioAssay (NCATS).
Results filed as inconclusive are left out. Where a call stands in place of a potency, no number is given. The source made the active and inactive calls. Unless noted, calls come from the whole dose curve; as a rule, active = well fitted curve in the direction sought with a large enough effect; inconclusive = small, poorly fitted or top-dose-only effect, or another doubt; inactive = no such curve, though single readings can be large; an effect the other way counts as inactive or inconclusive.

How the values were obtained:
[1] = qHTS to identify inhibitors of the type 1 interferon - major histocompatibility complex class I in skeletal muscle: primary screen against the NCATS LOPAC collection (AID 1347405);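 note: lytic HiBiT luminescence reporting HLA-B protein level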; note: potency is the fitted concentration of half-maximal effect
Outline: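 Luminescence from HiBiT fused to endogenous HLA-B in CRISPR-engineered human myoblasts served as the read-out. Cells received 4.0 ng/ml IFN-beta plus compound (seven concentrations, 1:4.3 steps, highest 46 uM final) for 24 hrs before lytic detection.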

[2] = qHTS for inhibitors of adenylyl cyclases using a fission yeast platform: a pilot screen against the NCATS LOPAC library (AID 1347410)
Outline: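 Inhibition of GNAS-stimulated AC9 activity in S. pombe was inferred from derepression of a PKA-repressed fbp1-GFP reporter, measured as cytometric fluorescence after 18 h at 30C with compounds at up to 57 µM.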

[3] = Validation qHTS assay for inhibitors of Activation Induced Cytidine Deaminase (AID): UDG Counterscreen signal (AID 1347427)
Outline: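 Counterscreen read of UDG activity (2 U/mL, 4/3x) in the FRET deamination format with AID (1 uM, 4/3x), DJC20/DJC23 substrates (250 nM, 4x), 4 h at room temperature. NaOH stop, fluorescence at 560 ex/665 em.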

[4] = target: Single-stranded DNA cytosine deaminase (Homo sapiens) (UniProt Q9GZX7); assay: Validation qHTS assay for inhibitors of Activation Induced Cytidine Deaminase (AID): AID signal (AID 1347429)
Single-stranded DNA cytosine deaminase (Homo sapiens), sequence (Q9GZX7 whole entry, looked up): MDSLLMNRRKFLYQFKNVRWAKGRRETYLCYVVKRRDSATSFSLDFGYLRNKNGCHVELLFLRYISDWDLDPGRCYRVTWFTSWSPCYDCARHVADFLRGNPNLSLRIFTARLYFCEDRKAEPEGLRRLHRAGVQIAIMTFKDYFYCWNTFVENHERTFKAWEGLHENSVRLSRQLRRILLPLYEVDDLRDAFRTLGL
Outline: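 Fluorescence at 540 nm excitation and 590 nm emission reports ssDNA cytosine deamination by AID, with UDG in the same well. Compound-treated reactions ran 4 hr at room temperature with DJC20/DJC23 substrate, followed by 30 min NaOH treatment.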

[5] = Primary qHTS for inhibitors of La Crosse Virus (LACV) - induced cell death in SH-SY5Y cells (AID 1508616); note: potency is the fitted concentration of half-maximal effect
Outline: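 Protection against LACV-induced cell death is scored in SH-SY5Y cells exposed to compounds and virus (0.01 MOI) for 6 days. Data normalized to virus-infected DMSO wells and virus-free DMSO wells.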

[6] = target: Calcium and integrin-binding protein 1 (Homo sapiens) (UniProt Q99828); assay: Validation qHTS for Identification of Calcium Integrin Binding protein 1 (CIB1) Competitor (AID 1508618)
Calcium and integrin-binding protein 1 (Homo sapiens), sequence (Q99828 whole entry, looked up): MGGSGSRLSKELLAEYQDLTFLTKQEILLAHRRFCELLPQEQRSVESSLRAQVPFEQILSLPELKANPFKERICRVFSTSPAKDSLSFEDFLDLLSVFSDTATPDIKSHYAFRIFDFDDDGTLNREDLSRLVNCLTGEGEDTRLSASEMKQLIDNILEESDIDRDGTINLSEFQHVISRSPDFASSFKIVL
Outline: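 Fluorescence polarization with 1 uM CIB1-GST and 100 nM FITC-alphaIIb peptide in HEPES pH 7.4, NaCl, 5 mM CaCl2, Tween20. Compounds at up to 114 uM final, preincubated with protein 15 min; read after 15 min more at RT.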

[7] = Primary qHTS for small molecule stabilizers of the endoplasmic reticulum resident proteome: Secreted ER Calcium Modulated Protein (SERCaMP) assay (AID 1508630); note: potency is the fitted concentration of half-maximal effect
Outline: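 GLuc-SERCaMP-expressing SH-SY5Y cells, pretreated 16 h with compound, are challenged with thapsigargin to empty ER calcium stores; after 4 h, coelenterazine is added directly to the medium and luminescence is imaged.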

[8] = qHTS to identify inhibitors of the type 1 interferon - major histocompatibility complex class I in skeletal muscle: primary screen against the NCATS Mechanism Interrogation Plate v5.0 (MIPE) Libary (AID 1347411); note: nearly all actives have a fitted effect of over 65% in size
Outline: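 Luminescence from HiBiT-tagged endogenous HLA-B*08:01 served as the MHC class I read-out. CRISPR-engineered C25cl48 human myoblasts received 4.0 ng/ml IFN-beta plus compound for 24 hrs, with an 11-point, 1:3 series topping at 46 uM final.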

[9] = qHTS to identify inhibitors of the type 1 interferon - major histocompatibility complex class I in skeletal muscle: primary screen against the NCATS Pharmaceutical Collection (AID 1347407);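 note: luminescence of HiBiT knocked into endogenous HLA-B as interferon-induced MHC class I level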
Outline: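 A qHTS format is used: 8-point, 1:5 compound series with 46 uM top final concentration, applied alongside 4 ng/ml IFN-beta to HLA-B*08:01-HiBiT knock-in myoblasts. Luminescence is measured after 24 h treatment.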

[10] = target: Protein phosphatase 1D (Homo sapiens) (UniProt O15297); assay: RapidFire Mass Spectrometry qHTS Assay for Modulators of WT P53-Induced Phosphatase 1 (WIP1) (AID 1347424);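 note: amount of dephosphorylated VEPPL-S-QETFS peptide product formed by WIP1; series mostly up to about 63 µM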
Protein phosphatase 1D (Homo sapiens), sequence (O15297 whole entry, looked up): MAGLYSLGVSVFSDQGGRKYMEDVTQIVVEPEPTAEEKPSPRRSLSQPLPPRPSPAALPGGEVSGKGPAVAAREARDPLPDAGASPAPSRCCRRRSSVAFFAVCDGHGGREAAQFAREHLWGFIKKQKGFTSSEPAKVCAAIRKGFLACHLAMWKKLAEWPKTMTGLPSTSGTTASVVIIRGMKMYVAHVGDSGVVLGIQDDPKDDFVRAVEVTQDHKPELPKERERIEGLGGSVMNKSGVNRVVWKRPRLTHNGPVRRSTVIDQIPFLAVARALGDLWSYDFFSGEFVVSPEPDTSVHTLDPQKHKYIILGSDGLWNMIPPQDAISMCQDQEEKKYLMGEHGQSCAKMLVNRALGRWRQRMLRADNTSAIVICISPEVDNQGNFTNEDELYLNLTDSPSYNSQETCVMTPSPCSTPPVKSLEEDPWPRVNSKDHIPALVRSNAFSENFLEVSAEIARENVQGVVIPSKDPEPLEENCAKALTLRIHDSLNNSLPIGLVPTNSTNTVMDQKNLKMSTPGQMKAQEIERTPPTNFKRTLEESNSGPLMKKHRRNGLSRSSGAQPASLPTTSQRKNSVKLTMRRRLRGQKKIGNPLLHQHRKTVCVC
Outline: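 10 nM WIP1 preincubated with compounds 1 hr at room temperature in pH 7.5 Tris buffer with 30 mM MgCl2, 1 mM TCEP; 2 uM VEPPL-pS-QETFS phosphopeptide for 5 min, formic acid quench; dephosphorylated product quantified by RapidFire MS against labelled standard.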

[11] = target: Protein phosphatase 1D (Homo sapiens) (UniProt O15297); assay: Rhodamine-PBP qHTS Assay for Modulators of WT P53-Induced Phosphatase 1 (WIP1) (AID 1347425)
Outline: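 WIP1 (5 nM final) was preincubated with compound for 1 hour at room temperature. It then dephosphorylated 10 uM VEPPL-pS-QETFS peptide in Tris-HCl pH 7.5 with 30 mM MgCl2. Released Pi was detected by 10 uM Rh-PBP fluorescence (ex 525/em 598 nm) read at 1-min intervals for 11 min, as delta f1 - f0.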

[12] = target: Calcium and integrin-binding protein 1 (Homo sapiens) (UniProt Q99828); assay: Primary qHTS for Identification of Calcium Integrin Binding Protein 1 (CIB1) Competitor (AID 1508620);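 note: GST tagged CIB1 binding a fluorescein labelled alphaIIb integrin peptide tracer; top concentration of the series differs between compounds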
Outline: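 Fluorescence polarization competition: GST-tagged CIB1 (1 uM final) preincubated with compound 15 min at room temperature, then FITC-labelled alphaIIb peptide (100 nM final) added. After 15 min at room temperature, polarization read at Ex 480/Em 540.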

[13] = A High-Content qHTS Against Drug Library for the Identification of Small Molecules that Inhibit DYT1 Early Onset Primary Dystonia-Associated Cell Pathology (AID 1645839; calls by dose curve; note: series mostly up to about 46 µM)
Outline: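 Flp-In T-REx 293 cells with tetracycline-inducible EGFP-delE hTOR1A (WT EGFP-hTOR1A as reference), 800 cells/well; compound added with tetracycline, 48 h at 37 C. Fixed, permeabilized cells imaged; %pathology (punctate TorsinA) primary, cell count counterscreen.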

[14] = Counterscreen qHTS for small molecule stabilizers of the endoplasmic reticulum resident proteome: GLuc-NoTag assay (AID 1508627);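 note: SH-SY5Y cells given compound then 100 nM thapsigargin to empty ER calcium; series mostly up to about 76 µM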
Outline: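 SH-SY5Y cells stably expressing constitutively secreted GLuc without SERCaMP tag, exposed to compound for 19 hr, then to 100 nM thapsigargin for 4 hr at 37C. Medium luciferase was read by coelenterazine luminescence without lysis.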

[15] = qHTS for inhibitors of ER calcium dysfunction: SERCaMP assay screened against the NCATS CANVASS Library (AID 1347393); note: nearly all actives have a fitted effect of over 40% in size; note: potency is the fitted concentration of half-maximal effect
Outline: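 SH-SY5Y GLuc-SERCaMP, 1000 cells/well, 4 h attach; cpd 16 h, 37C/5% CO2; thapsigargin (added as 6x 600 nM) 4 h; coelenterazine; luminescence. Reduced reporter release = ER Ca stabilization.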

[16] = Vero-766 cells viability qHTS against the NCATS CANVASS Library: Counterscreen for Zika virus inhibition assay (AID 1347394); note: nearly all actives have a fitted effect of over 60% in size; note: potency is the fitted concentration of half-maximal effect
Outline: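 Counterscreen for toxicity: Vero 766 cells exposed 72 h to an 11-point compound series, viability by CellTiter-Glo.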

[17] = Viability qHTS for inhibitors of the SERCaMP assay screened against the NCATS CANVASS Library (AID 1347400); note: nearly all actives have a fitted effect of over 70% in size; note: potency is the fitted concentration of half-maximal effect
Outline: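 SH-SY5Y SERCaMP MJH297 cells, 1000/well; 4 h settle, 37C/5% CO2; pin-transferred cpds; 48 h; CellTiter-Glo lum. Pos ctrl bortezomib 0.0001 - 4.6 uM.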

[18] = Redox Reaction Profiling qHTS: Assay Interference Panel against the NCATS CANVASS Library (AID 1347401)
Outline: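 Compounds in 11-point series incubated with 5 uM resazurin and 200 uM DTT in 50 mM HEPES pH 7.3, 50 mM NaCl. Resorufin fluorescence (Ex 525/Em 598) read before and after 15 min in the dark.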

[19] = qHTS for inhibitors of Wild type Zika virus screened against the NCATS CANVASS Library (AID 1347396);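 note: ATP luminescence of surviving cells so rescue from viral cell killing; series mostly up to about 46 µM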
Outline: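 Vero 766 (African green monkey) cells, 1000 per well, attached overnight, then compounds were added in an 11-point series before wild-type Zika virus infection. After 72 h at 37C, cell viability was read as CellTiter Glo luminescence.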

Nc1ncnc2c1ncn2[C@@H]1O[C@H](COP(=O)(O)CP(=O)(O)OP(=O)(O)O)[C@@H](O)[C@H]1O
Potency [1]: inactive
outcome [2]: inactive
Potency [3]: inactive
Potency [4]: inactive
Potency [5]: inactive
outcome [6]: inactive

NC(CCCP(=O)(O)O)C(=O)O (configuration not stated)
Potency [1]: inactive
outcome [2]: inactive
Potency [3]: inactive
Potency [4]: inactive
Potency [5]: inactive
outcome [6]: inactive
Potency [7]: inactive

CCCCCCCCCCCCCCCC(=O)OC(CC(=O)O)C[N+](C)(C)C (configuration not stated)
Potency [1]: inactive
outcome [2]: inactive
Potency [3]: inactive
Potency [4]: inactive
Potency [5]: inactive
outcome [6]: inactive

OC[C@H]1O[C@@H](n2cnc3c(NC4CCCC4)ncnc32)[C@H](O)[C@@H]1O
Potency [1]: inactive
outcome [2]: inactive
Potency [3]: inactive
Potency [4]: inactive
Potency [5]: inactive
outcome [6]: inactive

COc1ccc(Br)cc1S(=O)(=O)NC(=O)/C=C/c1ccccc1Cc1ccc2ccccc2c1
Potency [1]: inactive
outcome [2]: inactive

CCC(CO)Nc1nc(NCc2ccccc2)c2ncn(C(C)C)c2n1 (configuration not stated)
Potency [1]: 15.8 µM (active)
outcome [2]: inactive

CN(C)CCC(c1ccc(Cl)cc1)c1ccccn1 (configuration not stated)
Potency [1]: inactive
outcome [2]: inactive
Potency [3]: inactive
Potency [4]: inactive
Potency [5]: inactive

NC(N)=NC(=O)c1nc(Cl)c(N2CCCCCC2)nc1N
Potency [1]: inactive
outcome [2]: inactive
Potency [3]: inactive
Potency [4]: inactive
Potency [5]: inactive
outcome [6]: inactive

CC(C)CC(NP(=O)(O)O[C@@H]1O[C@@H](C)[C@H](O)[C@@H](O)[C@H]1O)C(=O)NC(Cc1c[nH]c2ccccc12)C(=O)O (some centres not stated)
Potency [1]: inactive
outcome [2]: inactive
Potency [3]: inactive
Potency [4]: inactive
Potency [5]: inactive
outcome [6]: inactive

COc1cc(SC)ccc1C(=O)N1CCC(Cc2ccccc2)CC1
Potency [1]: inactive
outcome [2]: inactive
Potency [8]: inactive
Potency [3]: inactive
Potency [4]: inactive
Potency [5]: inactive
Potency [7]: inactive

Oc1cc2c(cc1O)CN(C(=S)NCCc1ccc(Cl)cc1)CCC2
Potency [1]: inactive
outcome [2]: inactive
Potency [3]: inactive
Potency [4]: inactive
Potency [5]: 2.24 µM (active)
outcome [6]: inactive

O=C1NCc2c1c1c3ccccc3[nH]c1c1[nH]c3ccccc3c21
Potency [1]: 7.94 µM (active)
outcome [2]: inactive

CN1C2CC(OC(=O)[C@H](CO)c3ccccc3)CC1C1OC12 (some centres not stated)
Potency [1]: inactive
outcome [2]: inactive
Potency [3]: inactive
Potency [4]: inactive
Potency [5]: inactive

CN1CC(=O)N/C1=N/C(=O)Nc1cccc(Cl)c1
Potency [1]: inactive
Potency [9]: inactive
outcome [2]: inactive
Potency [10]: inactive
outcome [11]: inactive
Potency [3]: inactive
Potency [4]: inactive
Potency [5]: inactive
outcome [6]: inactive
Potency [12]: inactive
Potency [13]: inactive

O=C1/C(=C/c2ccsc2)CC/C1=C\c1cccs1
Potency [1]: inactive
outcome [2]: inactive
Potency [3]: inactive
Potency [4]: inactive
Potency [5]: inactive
outcome [6]: inactive

C=CC(N)CCC(=O)O (configuration not stated)
Potency [1]: inactive
outcome [2]: inactive
Potency [3]: inactive
Potency [4]: inactive
Potency [5]: inactive
outcome [6]: inactive

NC(=O)C1=CN(C2OC(COP(=O)(O)OP(=O)(O)OC[C@H]3O[C@@H](n4cnc5c(N)ncnc54)[C@H](OP(=O)(O)O)[C@@H]3O)C(O)C2O)C=CC1 (some centres not stated)
Potency [1]: inactive
outcome [2]: inactive
Potency [3]: inactive
Potency [4]: inactive
Potency [5]: inactive
outcome [6]: inactive

CCC1C(=O)OCC1Cc1cncn1C (configuration not stated)
Potency [1]: inactive
Potency [9]: inactive
outcome [2]: inactive
Potency [10]: inactive
outcome [11]: inactive
Potency [3]: inactive
Potency [5]: inactive
outcome [6]: inactive
Potency [12]: inactive
Potency [13]: inactive

O=C(Nc1ccc2c(c1)CCN(Cc1ncn[nH]1)C2)c1ccccc1-c1ccc(C(F)(F)F)cc1
Potency [1]: inactive
outcome [2]: inactive
Potency [8]: inactive
outcome [6]: inactive
Potency [12]: inactive

N#C/C(=C\c1ccc(O)c(O)c1)C(=O)c1ccc(O)c(O)c1
Potency [1]: inactive
outcome [2]: inactive
Potency [3]: inactive
Potency [4]: inactive
Potency [5]: inactive
outcome [6]: inactive
Potency [14]: inactive

Cc1ccc(S(=O)(=O)/C=C/C#N)cc1
Potency [1]: 12.6 µM (active)
outcome [2]: inactive
Potency [3]: inactive
Potency [4]: inactive
Potency [5]: 1.41 µM (active)
outcome [6]: inactive
Potency [7]: inactive

Nc1ccn([C@@H]2O[C@H](CO)[C@@H](O)[C@@H]2O)c(=O)n1
Potency [1]: inactive

Clc1ccc(N2CCN(Cc3cc4ccccn4n3)CC2)cc1
Potency [1]: inactive
outcome [2]: inactive
Potency [3]: inactive
Potency [4]: inactive
Potency [5]: inactive
outcome [6]: inactive
Potency [7]: inactive

O=c1cc(-c2ccccc2)oc2c(O)c(O)ccc12
Potency [15]: 38.4 µM (active)
Potency [16]: 23.4 µM (active)
Potency [17]: 34 µM (active)
outcome [18]: inactive
Potency [1]: inactive
outcome [6]: inactive

CC(=O)SCC[N+](C)(C)C
Potency [1]: inactive
outcome [2]: inactive
Potency [3]: inactive
Potency [4]: inactive
Potency [5]: inactive
outcome [6]: inactive

O=C(O)c1cc(O)c(O)c(O)c1
Potency [15]: inactive
Potency [16]: inactive
outcome [19]: inactive
Potency [17]: inactive
outcome [18]: inactive
Potency [10]: inactive
outcome [11]: inactive
Potency [5]: inactive
Potency [12]: inactive
Potency [13]: inactive

Oc1cc(O)cc(/C=C/c2ccc(O)c(O)c2)c1
Potency [1]: inactive
outcome [2]: inactive
Potency [8]: inactive
Potency [3]: inactive
Potency [5]: 3.16 µM (active)

CCCCCCCC/C=C\CCCCCCCC(=O)NCCO
Potency [1]: inactive
outcome [2]: inactive
Potency [3]: inactive
Potency [4]: inactive
Potency [5]: inactive
outcome [6]: inactive
Potency [14]: inactive
Potency [7]: 12.6 µM (active)
